# Data from PubChem BioAssay (EPA / NIEHS).
# Results filed as inconclusive are left out. Active and inactive are the calls of the source. The calls were made as follows, unless noted: active = hit-call score of the fitted dose curve at least 0.9, where 1 is the maximum; inconclusive = response in the unintended direction; inactive = score below 0.9.
# Tests used:
# [1] = ATG_TCF_b_cat_CIS: Attagene CIS-FACTORIAL HepG2 Assay for human T-Cell-Factor with beta-catenin (TCF/b-cat) (AID 2282965; active = hit-call score of the fitted dose curve at least 0.9, where 1 is the maximum; inactive = score below 0.9); conditions: HepG2 TCF/beta-catenin cis-reporter transcription, actives raise or lower the signal
# Outline: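 In this cis-format system, transfected HepG2 cells report endogenous transcription factor activity. Readout after 24 h exposure is reporter transcript abundance from RT-PCR and capillary electrophoresis, analysed for gain or loss of signal versus DMSO.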
# [2] = ATG_TAL_CIS: Attagene CIS-FACTORIAL HepG2 Assay for human TAL Basal Promoter (AID 2282966; active = hit-call score of the fitted dose curve at least 0.9, where 1 is the maximum; inactive = score below 0.9;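 also: background control endpoint measuring basal TAL promoter reporter mRNA not a specific factor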); conditions: HepG2 Attagene cis-factorial TAL promoter reporter; actives raise or lower the signal
# Outline: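 In this cell-based multiplex, HepG2 liver cells bearing cis-promoter reporter constructs are dosed for 24 hours. Total RNA is reverse-transcribed and amplified, labelled fragments are sized by capillary electrophoresis, and signal changes are fitted bidirectionally versus DMSO.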
# [3] = ATG_TGFb_CIS: Attagene CIS-FACTORIAL HepG2 Assay for human Transforming Growth Factor (TGF) (AID 2282967; active = hit-call score of the fitted dose curve at least 0.9, where 1 is the maximum; inactive = score below 0.9); conditions: HepG2 Attagene CIS TGFb reporter, mRNA transcription; actives raise or lower the signal
# Outline: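 HepG2 cells transiently transfected with cis-promoter-driven multiple reporter units measure endogenous TF activity; reporter mRNA quantified at 24 h by RT-PCR, FAM labeling, HpaI digestion and capillary electrophoresis. Bidirectional fit vs DMSO.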
# [4] = ATG_VDRE_CIS: Attagene CIS-FACTORIAL HepG2 Assay for human Vitamin D Receptor Element (VDRE) (AID 2282968; active = hit-call score of the fitted dose curve at least 0.9, where 1 is the maximum; inactive = score below 0.9); conditions: HepG2 VDRE cis-reporter transcription, actives raise or lower the signal
# Outline: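 HepG2 cells transiently transfected with cis-element reporter units, dosed 24 h; reporter mRNA measured by RT-PCR, 6-FAM labeling, HpaI digestion and capillary electrophoresis. Activity fitted bidirectionally against DMSO baseline.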
# [5] = molecular target: X-box-binding protein 1 (Homo sapiens) (UniProt P17861); assay: ATG_Xbp1_CIS: Attagene CIS-FACTORIAL HepG2 Assay for human X-box Binding Protein 1 (XBP1) (AID 2282972; active = hit-call score of the fitted dose curve at least 0.9, where 1 is the maximum; inactive = score below 0.9); conditions: HepG2 XBP1 cis-element reporter, Attagene multiplex; actives raise or lower the signal
# X-box-binding protein 1 (Homo sapiens), sequence (P17861 whole entry, looked up): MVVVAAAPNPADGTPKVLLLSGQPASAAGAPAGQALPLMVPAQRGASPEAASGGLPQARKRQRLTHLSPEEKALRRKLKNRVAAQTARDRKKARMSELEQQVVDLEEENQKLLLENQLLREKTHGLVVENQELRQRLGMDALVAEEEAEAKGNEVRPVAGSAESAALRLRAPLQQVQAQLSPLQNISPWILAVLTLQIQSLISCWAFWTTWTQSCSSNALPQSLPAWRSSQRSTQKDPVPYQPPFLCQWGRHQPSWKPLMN
# Outline: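 HepG2 cells transiently transfected with cis-regulated multiple reporter transcription units; endogenous transcription factor activity measured 24 hours after chemical dosing. Reporter mRNA quantified by RT-PCR, 6-FAM primer extension, HpaI digestion and capillary electrophoresis; bidirectional fitting versus DMSO.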
# [6] = ATG_M_19_TRANS: Attagene TRANS-FACTORIAL HepG2 Assay for M19 Transcription Factor (Internal Marker) (AID 2282974); conditions: HepG2 Attagene TRANS-FACTORIAL M19 internal marker reporter
# Outline: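 Transfected HepG2 (GAL4-UAS MRTUs), 24 h compound, TriZol RNA, DNase-treated RT, reporter PCR, FAM label, HpaI digest, CE fluorescence; gain vs DMSO.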
# [7] = molecular target: Glucocorticoid receptor (Homo sapiens) (UniProt P04150); assay: ATG_GR_TRANS: Attagene TRANS-FACTORIAL HepG2 Assay for human Glucocorticoid Receptor (GR) (AID 2282978); conditions: HepG2 Attagene TRANS GR reporter, mRNA transcription;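 also: activators score as hits since higher reporter transcript over DMSO is fitted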
# Glucocorticoid receptor (Homo sapiens), sequence (P04150 whole entry, looked up): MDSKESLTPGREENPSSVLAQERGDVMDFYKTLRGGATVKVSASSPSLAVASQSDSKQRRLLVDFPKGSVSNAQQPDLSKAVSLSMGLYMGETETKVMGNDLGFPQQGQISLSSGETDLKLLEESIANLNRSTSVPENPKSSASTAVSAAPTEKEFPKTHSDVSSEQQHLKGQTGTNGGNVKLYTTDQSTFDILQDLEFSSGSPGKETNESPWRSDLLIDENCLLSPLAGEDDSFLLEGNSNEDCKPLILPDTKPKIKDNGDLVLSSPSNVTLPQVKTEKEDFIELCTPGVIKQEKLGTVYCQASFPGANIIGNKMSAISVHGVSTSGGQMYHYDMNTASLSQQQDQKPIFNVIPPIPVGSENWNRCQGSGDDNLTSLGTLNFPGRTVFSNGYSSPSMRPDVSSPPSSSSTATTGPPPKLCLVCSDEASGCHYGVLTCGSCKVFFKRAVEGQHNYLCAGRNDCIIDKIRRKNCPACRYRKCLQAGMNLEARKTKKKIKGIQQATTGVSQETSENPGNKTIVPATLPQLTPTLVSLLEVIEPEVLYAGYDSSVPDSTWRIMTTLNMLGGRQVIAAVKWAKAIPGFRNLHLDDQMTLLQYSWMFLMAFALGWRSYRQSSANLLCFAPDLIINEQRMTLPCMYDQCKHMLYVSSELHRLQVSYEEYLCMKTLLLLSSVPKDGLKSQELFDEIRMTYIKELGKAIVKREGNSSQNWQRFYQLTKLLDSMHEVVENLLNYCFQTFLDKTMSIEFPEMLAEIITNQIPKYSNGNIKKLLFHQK
# Outline: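 After 24 h incubation with test chemical, transfected HepG2 cells were lysed for RNA; reporter cDNA was amplified, FAM-labelled, HpaI-digested and sized on a capillary analyser. Signal gain relative to DMSO was scored.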
# [8] = ATG_M_06_TRANS: Attagene TRANS-FACTORIAL HepG2 Assay for M06 Transcription Factor (Internal Marker) (AID 2282983); conditions: HepG2 Attagene TRANS M06 internal marker reporter
# Outline: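 After a 24 h chemical treatment of transfected HepG2, RNA underwent DNase I treatment, reverse transcription and reporter-specific PCR; labelled, HpaI-digested products were sized by capillary electrophoresis. Signal increase relative to DMSO defined activity.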
# [9] = ATG_M_32_TRANS: Attagene TRANS-FACTORIAL HepG2 Assay for M32 Transcription Factor (Internal Marker) (AID 2282984); conditions: HepG2 Attagene TRANS M32 internal marker reporter;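 also: transcript level of a background control reporter unit measured by RT-PCR and capillary electrophoresis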
# Outline: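 HepG2 cells transiently transfected with multiple GAL4-UAS reporter transcription units, dosed for 24 hours; reporter mRNA quantified by RT-PCR, 6-FAM primer extension, HpaI digestion and capillary electrophoresis. Gain-of-signal fitted versus DMSO baseline; internal background-control marker.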
# [10] = molecular target: Estrogen receptor (Homo sapiens) (UniProt P03372); assay: ATG_ERa_TRANS: Attagene TRANS-FACTORIAL HepG2 Assay for human Estrogen Receptor alpha (ERa) (AID 2282970); conditions: HepG2 Attagene TRANS ERa GAL4 reporter, mRNA
# Estrogen receptor (Homo sapiens), sequence (P03372 whole entry, looked up, the tested form may be a part): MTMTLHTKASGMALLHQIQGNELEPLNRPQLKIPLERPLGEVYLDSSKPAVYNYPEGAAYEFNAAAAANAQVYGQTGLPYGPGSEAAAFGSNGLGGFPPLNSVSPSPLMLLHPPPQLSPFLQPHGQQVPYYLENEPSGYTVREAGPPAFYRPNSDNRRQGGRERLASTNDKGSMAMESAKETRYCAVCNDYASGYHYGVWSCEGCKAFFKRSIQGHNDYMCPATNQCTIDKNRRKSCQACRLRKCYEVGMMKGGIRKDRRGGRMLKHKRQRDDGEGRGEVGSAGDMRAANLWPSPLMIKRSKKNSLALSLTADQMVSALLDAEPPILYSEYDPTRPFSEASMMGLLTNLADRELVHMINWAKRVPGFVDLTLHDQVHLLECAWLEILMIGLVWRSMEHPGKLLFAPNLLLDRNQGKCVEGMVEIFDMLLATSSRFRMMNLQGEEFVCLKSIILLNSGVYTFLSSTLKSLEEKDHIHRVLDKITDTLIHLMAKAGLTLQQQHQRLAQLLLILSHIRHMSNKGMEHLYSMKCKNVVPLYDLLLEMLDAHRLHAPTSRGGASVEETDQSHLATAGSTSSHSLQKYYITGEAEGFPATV
# Outline: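 After 24 h of compound treatment, RNA from HepG2 cells bearing transfected GAL4-UAS reporter constructs is converted to cDNA, amplified and fluorescently labelled. Capillary electrophoresis resolves the ERa-linked reporter; DMSO serves as negative control.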
# [11] = molecular target: Steroid hormone receptor ERR1 (Homo sapiens) (UniProt P11474); assay: ATG_ERRa_TRANS: Attagene TRANS-FACTORIAL HepG2 Assay for human Estrogen-Related Receptor alpha (ERRa) (AID 2282971); conditions: HepG2 Attagene TRANS reporter, ERRa transactivation
# Steroid hormone receptor ERR1 (Homo sapiens), sequence (P11474 whole entry, looked up, the tested form may be a part): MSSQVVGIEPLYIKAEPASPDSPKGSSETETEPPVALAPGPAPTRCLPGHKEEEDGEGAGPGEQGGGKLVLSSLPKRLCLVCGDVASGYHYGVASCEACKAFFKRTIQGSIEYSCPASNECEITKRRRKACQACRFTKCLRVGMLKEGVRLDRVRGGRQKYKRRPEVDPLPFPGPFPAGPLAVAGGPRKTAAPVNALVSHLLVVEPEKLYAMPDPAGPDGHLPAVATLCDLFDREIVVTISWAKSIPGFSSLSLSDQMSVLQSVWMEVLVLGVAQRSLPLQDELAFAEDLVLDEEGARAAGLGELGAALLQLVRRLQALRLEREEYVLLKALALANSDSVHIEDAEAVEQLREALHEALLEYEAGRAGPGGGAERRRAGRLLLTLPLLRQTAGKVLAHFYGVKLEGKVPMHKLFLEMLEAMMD
# Outline: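 Transfected HepG2, 24 h dosing, ERRa-Gal4 chimera driving GAL4-UAS reporter. Readout: reporter mRNA via RT-PCR plus capillary electrophoresis (fluorescence). Positive direction vs DMSO control.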
# [12] = molecular target: Estrogen-related receptor gamma (Homo sapiens) (UniProt P62508); assay: ATG_ERRg_TRANS: Attagene TRANS-FACTORIAL HepG2 Assay for human Estrogen-Related Receptor gamma (ERRg) (AID 2282977); conditions: HepG2 Attagene TRANS reporter, ERRg transactivation;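 also: hits increase reporter signal over DMSO so potencies reflect activators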
# Estrogen-related receptor gamma (Homo sapiens), sequence (P62508 whole entry, looked up, the tested form may be a part): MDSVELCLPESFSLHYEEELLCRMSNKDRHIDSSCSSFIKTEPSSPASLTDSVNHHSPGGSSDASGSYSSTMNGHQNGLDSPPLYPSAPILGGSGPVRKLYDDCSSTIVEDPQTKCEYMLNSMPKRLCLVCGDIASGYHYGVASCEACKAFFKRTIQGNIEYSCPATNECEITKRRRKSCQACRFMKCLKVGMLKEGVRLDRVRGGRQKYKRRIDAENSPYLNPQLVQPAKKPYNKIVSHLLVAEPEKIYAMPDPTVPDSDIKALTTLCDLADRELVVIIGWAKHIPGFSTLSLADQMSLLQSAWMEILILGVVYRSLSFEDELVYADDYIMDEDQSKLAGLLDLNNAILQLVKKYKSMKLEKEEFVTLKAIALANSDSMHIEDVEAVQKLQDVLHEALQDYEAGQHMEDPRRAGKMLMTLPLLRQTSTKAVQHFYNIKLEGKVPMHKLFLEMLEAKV
# Outline: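 Transient HepG2 transfectants, 24 h compound exposure, GAL4-UAS reporter mRNA by RT-PCR/6-FAM labelling/capillary electrophoresis; positive direction vs DMSO.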
# [13] = molecular target: Nuclear receptor subfamily 4 group A member 2 (Homo sapiens) (UniProt P43354); assay: ATG_NURR1_TRANS: Attagene TRANS-FACTORIAL HepG2 Assay for human Nuclear Receptor Related Protein 1 (NURR1) (AID 2282985); conditions: HepG2 Attagene TRANS reporter, mRNA readout
# Nuclear receptor subfamily 4 group A member 2 (Homo sapiens), sequence (P43354 whole entry, looked up, the tested form may be a part): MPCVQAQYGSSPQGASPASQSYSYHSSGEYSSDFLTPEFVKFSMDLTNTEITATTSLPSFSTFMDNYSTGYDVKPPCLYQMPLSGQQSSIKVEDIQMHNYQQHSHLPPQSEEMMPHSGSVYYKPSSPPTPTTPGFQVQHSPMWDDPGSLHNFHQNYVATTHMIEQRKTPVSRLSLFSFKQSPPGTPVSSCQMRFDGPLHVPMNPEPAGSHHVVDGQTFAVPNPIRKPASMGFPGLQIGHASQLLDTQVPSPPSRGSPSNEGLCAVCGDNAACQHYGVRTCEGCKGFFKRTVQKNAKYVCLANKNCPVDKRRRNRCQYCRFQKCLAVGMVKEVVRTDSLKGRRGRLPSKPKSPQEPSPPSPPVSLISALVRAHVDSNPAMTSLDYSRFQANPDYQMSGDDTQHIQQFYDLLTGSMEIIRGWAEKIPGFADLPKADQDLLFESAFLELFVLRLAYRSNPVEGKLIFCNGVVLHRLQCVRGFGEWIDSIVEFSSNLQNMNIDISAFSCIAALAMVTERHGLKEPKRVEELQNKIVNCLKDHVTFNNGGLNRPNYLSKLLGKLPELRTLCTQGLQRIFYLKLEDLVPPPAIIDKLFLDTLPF
# Outline: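 HepG2 cells transiently transfected with GAL4-UAS reporter units and chimeric NR-Gal4 constructs; chemical exposure 24 h. Reporter mRNA quantified by RT-PCR, fluorescent labelling and capillary electrophoresis; gain of signal fitted relative to DMSO baseline.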
# [14] = molecular target: Nuclear receptor subfamily 1 group I member 3 (Homo sapiens) (UniProt Q14994); assay: ATG_CAR_TRANS: Attagene TRANS-FACTORIAL HepG2 Assay for human Constitutive Androstane Receptor (CAR) (AID 2282969); conditions: HepG2 Attagene TRANS-FACTORIAL CAR reporter;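 also: activators raise reporter mRNA above DMSO so AC50 marks induction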
# Nuclear receptor subfamily 1 group I member 3 (Homo sapiens), sequence (Q14994 whole entry, looked up, the tested form may be a part): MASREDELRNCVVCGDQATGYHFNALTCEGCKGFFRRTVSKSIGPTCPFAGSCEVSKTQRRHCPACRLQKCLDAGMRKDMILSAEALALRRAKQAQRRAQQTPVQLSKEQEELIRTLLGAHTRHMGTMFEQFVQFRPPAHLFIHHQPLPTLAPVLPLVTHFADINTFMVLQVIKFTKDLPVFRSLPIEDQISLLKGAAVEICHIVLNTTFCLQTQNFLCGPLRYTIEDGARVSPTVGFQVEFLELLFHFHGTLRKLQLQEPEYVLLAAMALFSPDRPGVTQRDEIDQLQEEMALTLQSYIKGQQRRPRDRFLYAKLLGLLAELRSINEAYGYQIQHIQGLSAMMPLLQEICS
# Outline: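 HepG2 cells transiently transfected with multiplexed GAL4-UAS reporter units expressing chimeric NR-Gal4 proteins; compound exposure 24 h. Reporter mRNA measured by RT-PCR, 6-FAM labelling, HpaI digestion and capillary electrophoresis; gain-of-signal fitted against DMSO baseline.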
# [15] = molecular target: Hepatocyte nuclear factor 4-alpha (Homo sapiens) (UniProt P41235); assay: ATG_HNF4a_TRANS: Attagene TRANS-FACTORIAL HepG2 Assay for human Hepatocyte Nuclear Factor 4 alpha (HNF4a) (AID 2282982); conditions: HepG2 HNF4a transactivation reporter, mRNA readout
# Outline: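 HepG2 cells transiently transfected with multiplexed GAL4-UAS reporter units responsive to chimeric NR-GAL4 proteins; compound exposure 24 h. Reporter mRNA quantified by RT-PCR, 6-FAM labelling, HpaI digestion and capillary electrophoresis; gain of signal versus DMSO baseline.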
# [16] = molecular target: Bile acid receptor (Homo sapiens) (UniProt Q96RI1); assay: ATG_FXR_TRANS: Attagene TRANS-FACTORIAL HepG2 Assay for Farnesoid X Receptor (FXR) (AID 2282979); conditions: HepG2 Attagene TRANS FXR-GAL4 reporter transcription;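 also: hits raise reporter mRNA above DMSO so AC50 marks FXR activation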
# Bile acid receptor (Homo sapiens), sequence (Q96RI1 whole entry, looked up, the tested form may be a part): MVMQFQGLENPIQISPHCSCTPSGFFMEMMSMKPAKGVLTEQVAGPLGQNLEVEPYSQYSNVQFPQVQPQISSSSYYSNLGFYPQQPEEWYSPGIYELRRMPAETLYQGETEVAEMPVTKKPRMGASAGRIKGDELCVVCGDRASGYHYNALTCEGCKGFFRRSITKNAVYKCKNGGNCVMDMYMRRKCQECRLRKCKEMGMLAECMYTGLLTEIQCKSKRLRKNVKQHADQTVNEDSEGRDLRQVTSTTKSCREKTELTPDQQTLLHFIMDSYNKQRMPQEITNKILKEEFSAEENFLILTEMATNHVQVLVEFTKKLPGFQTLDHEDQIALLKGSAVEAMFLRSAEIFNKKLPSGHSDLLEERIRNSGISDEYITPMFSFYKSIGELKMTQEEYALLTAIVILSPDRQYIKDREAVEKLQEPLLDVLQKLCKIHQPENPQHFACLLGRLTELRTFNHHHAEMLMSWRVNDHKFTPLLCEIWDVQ
# Outline: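 Read-out: fluorescent reporter transcripts quantified by capillary electrophoresis after RT-PCR of total RNA. Source cells were HepG2 transiently carrying chimeric NR-GAL4 plus GAL4-UAS reporter units, dosed 24 h. Activity fitted upward relative to DMSO baseline.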
# [17] = ATG_GAL4_TRANS: Attagene TRANS-FACTORIAL HepG2 Assay for GAL4 (Internal Marker) (AID 2282976); conditions: HepG2 Attagene TRANS GAL4 internal marker reporter
# Outline: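 RT-PCR/capillary electrophoresis readout of reporter mRNA. HepG2, transient MRTU transfection (GAL4-UAS reporters), 24 h compound exposure. Background-control endpoint, positive direction vs DMSO baseline.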
# [18] = molecular target: Oxysterols receptor LXR-alpha (Homo sapiens) (UniProt Q13133); assay: ATG_LXRa_TRANS: Attagene TRANS-FACTORIAL HepG2 Assay for human Liver X Receptor alpha (LXRa) (AID 2282980); conditions: HepG2 Attagene TRANS reporter, LXRa transactivation
# Outline: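 Read-out: reporter transcript levels by RT-PCR plus capillary electrophoresis, fluorescence intensity. Transiently transfected HepG2, exogenous NR-GAL4 chimera, GAL4-UAS reporters; 24 h compound exposure. Activity = increase over DMSO negative control.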
# [19] = molecular target: Androgen receptor (Homo sapiens) (UniProt P10275); assay: ATG_AR_TRANS: Attagene TRANS-FACTORIAL HepG2 Assay for human Androgen Receptor (AR) (AID 2282973); conditions: HepG2 Attagene TRANS-FACTORIAL AR reporter transcription
# Androgen receptor (Homo sapiens), sequence (P10275 whole entry, looked up, the tested form may be a part): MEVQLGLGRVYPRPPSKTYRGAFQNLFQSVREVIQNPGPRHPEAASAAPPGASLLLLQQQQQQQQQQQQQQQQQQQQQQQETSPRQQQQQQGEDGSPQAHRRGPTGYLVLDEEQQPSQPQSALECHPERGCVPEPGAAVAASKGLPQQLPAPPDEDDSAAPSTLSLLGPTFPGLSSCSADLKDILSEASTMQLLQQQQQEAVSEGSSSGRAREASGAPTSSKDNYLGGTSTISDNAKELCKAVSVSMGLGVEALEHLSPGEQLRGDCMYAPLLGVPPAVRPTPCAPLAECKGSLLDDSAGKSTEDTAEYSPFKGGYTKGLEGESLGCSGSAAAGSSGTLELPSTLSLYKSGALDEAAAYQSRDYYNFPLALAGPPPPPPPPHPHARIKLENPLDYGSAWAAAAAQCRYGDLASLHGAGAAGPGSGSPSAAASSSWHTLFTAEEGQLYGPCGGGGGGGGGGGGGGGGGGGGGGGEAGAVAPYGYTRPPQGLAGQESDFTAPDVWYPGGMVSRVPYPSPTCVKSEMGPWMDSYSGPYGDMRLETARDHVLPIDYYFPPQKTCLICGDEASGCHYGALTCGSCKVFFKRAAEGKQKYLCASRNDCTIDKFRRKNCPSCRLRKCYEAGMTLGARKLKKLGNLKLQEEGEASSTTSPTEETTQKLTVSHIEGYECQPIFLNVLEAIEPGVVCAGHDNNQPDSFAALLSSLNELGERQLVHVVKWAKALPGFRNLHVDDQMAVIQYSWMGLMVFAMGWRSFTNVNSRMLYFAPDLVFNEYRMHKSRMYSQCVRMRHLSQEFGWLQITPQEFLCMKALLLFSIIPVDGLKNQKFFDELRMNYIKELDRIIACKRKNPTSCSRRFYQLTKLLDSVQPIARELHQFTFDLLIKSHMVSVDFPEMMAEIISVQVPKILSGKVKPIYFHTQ
# Outline: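 Readout is reporter transcript abundance, quantified by fluorescent RT-PCR products separated on capillary electrophoresis. Human HepG2 liver cells carried transiently transfected NR-Gal4 chimera plus GAL4-UAS reporter constructs and were dosed for 24 h; activity scored upward versus DMSO.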
structure (smiles),measurement,setting,value
CC(Cl)CN(C)C (stereo not drawn),outcome,[1],inactive
same,outcome,[2],inactive
same,outcome,[3],inactive
same,outcome,[4],inactive
same,outcome,[5],inactive
same,outcome,[6],inactive
same,outcome,[7],inactive
same,outcome,[8],inactive
same,outcome,[9],inactive
CCOP(=S)(Oc1ccc([N+](=O)[O-])cc1)c1ccccc1 (stereo not drawn),outcome,[1],inactive
same,outcome,[2],inactive
same,outcome,[3],inactive
same,AC50,[4],6.46 µM (active)
same,AC50,[10],3.9 µM (active)
same,outcome,[11],inactive
same,outcome,[5],inactive
same,outcome,[12],inactive
same,outcome,[8],inactive
same,outcome,[13],inactive
c1cc2c3c(cccc3c1)CC2,outcome,[1],inactive
same,outcome,[2],inactive
same,outcome,[3],inactive
same,outcome,[14],inactive
same,outcome,[5],inactive
same,outcome,[6],inactive
same,outcome,[7],inactive
same,outcome,[15],inactive
same,outcome,[9],inactive
CCOC(=O)c1ccccc1N,outcome,[1],inactive
same,outcome,[2],inactive
same,outcome,[3],inactive
same,outcome,[4],inactive
same,outcome,[10],inactive
same,outcome,[5],inactive
same,outcome,[7],inactive
same,outcome,[16],inactive
same,outcome,[8],inactive
same,outcome,[9],inactive
Cc1ccc([N+](=O)[O-])cc1C,outcome,[1],inactive
same,outcome,[2],inactive
same,outcome,[3],inactive
same,outcome,[4],inactive
same,outcome,[5],inactive
same,outcome,[6],inactive
same,outcome,[17],inactive
same,outcome,[16],inactive
same,outcome,[8],inactive
same,outcome,[9],inactive
O=P1(N(CCCl)CCCl)NCCCO1 (stereo not drawn),outcome,[1],inactive
same,outcome,[2],inactive
same,outcome,[3],inactive
same,outcome,[4],inactive
same,outcome,[11],inactive
same,outcome,[5],inactive
same,outcome,[17],inactive
same,outcome,[7],inactive
same,outcome,[8],inactive
same,outcome,[9],inactive
O=S(=O)(c1ccc(O)cc1)c1ccc(O)cc1,outcome,[1],inactive
same,outcome,[2],inactive
same,outcome,[3],inactive
same,outcome,[4],inactive
same,AC50,[10],1.06 µM (active)
same,outcome,[5],inactive
same,outcome,[7],inactive
same,outcome,[16],inactive
same,outcome,[18],inactive
same,outcome,[8],inactive
same,outcome,[9],inactive
C=CC(=O)OCC(F)(F)C(F)F,AC50,[1],89.3 µM (active)
same,outcome,[2],inactive
same,outcome,[3],inactive
same,AC50,[4],90.3 µM (active)
same,outcome,[11],inactive
same,outcome,[5],inactive
same,outcome,[19],inactive
same,outcome,[17],inactive
same,outcome,[7],inactive
same,outcome,[8],inactive
same,outcome,[9],inactive
same,outcome,[13],inactive
OCC(F)(F)OC(F)(F)C(F)(F)OC(F)(F)CO,outcome,[1],inactive
same,outcome,[2],inactive
same,outcome,[3],inactive
same,outcome,[4],inactive
same,AC50,[10],9.78 µM (active)
same,outcome,[5],inactive
same,outcome,[19],inactive
same,outcome,[7],inactive
same,outcome,[16],inactive
same,outcome,[8],inactive
same,outcome,[9],inactive
same,outcome,[13],inactive
O=C(O)C(F)(F)OC(F)(F)C(F)(F)OC(F)(F)C(=O)O,outcome,[1],inactive
same,outcome,[2],inactive
same,outcome,[3],inactive
same,outcome,[4],inactive
same,outcome,[10],inactive
same,outcome,[11],inactive
same,outcome,[5],inactive
same,outcome,[19],inactive
same,outcome,[7],inactive
same,outcome,[16],inactive
same,outcome,[8],inactive
same,outcome,[9],inactive
NC(=O)C(F)(F)C(F)(F)F,outcome,[1],inactive
same,outcome,[2],inactive
same,outcome,[3],inactive
same,outcome,[4],inactive
same,outcome,[11],inactive
same,outcome,[5],inactive
same,outcome,[19],inactive
same,outcome,[6],inactive
same,outcome,[17],inactive
same,outcome,[12],inactive
same,outcome,[7],inactive
same,outcome,[16],inactive
same,outcome,[8],inactive
